Reference: the supplement of paper PMC6555819

Test system: VDR:RXRa (NR concentration 270 nM, RXRa partner concentration 90 nM)
Experiment: PBM binding z-score (relative to random genomic background probes); higher = stronger binding; sequences stand for … in GC…GCGATTGACAGCGTAGAATGAAGG
Protocol: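 Protein-binding microarray (Agilent 4x180K custom design, double-stranded 60-nt probes: 5' GC cap, 34-nt variable region, 24-nt constant primer region; full probe sequence given). Purified or IVT nuclear receptor:RXRα heterodimers (3:1 NR:RXRα, mostly 270:90 nM) or homodimers were incubated for 1 h in PBS with 2% milk and no ligand, then detected with Alexa488 antibodies. Fluorescence from o1-orientation probes (~5 replicates averaged) was converted to z-scores against 500 random hg19 background probes. Variable regions are seed direct-repeat (DR0–DR5) sites, all their single-nucleotide variants and half-site ablations.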

Sequence	PBM binding z-score
CCTTACGGGTCCCGAGGTTATAGCACGACGAGCG	0.198
CCTAGCAGGCCAATCTGGGTAACTCAAGGCTTGA	-0.773
TCTTGTAGATCAATAGAGGTTAAGGAAGTGCGCT	1.77
TGAATGAGGTTGTAAGATCAGGGAACGTTGCAAA	-0.0386
CCTACCGGGCCATTCAGAGGTCATTGATCATATG	4.24
CGCCCAAGGTCAAAGGTCAGTGAAGAGATGACGG	6.61
ATCGAAAGGTCGACGATGTGAGTATACACCGTTT	2.51
CCTAGTGGGCCACGAAAGGTCATTGATTCAGTGA	4.05
TCTACTTGGTCAAAGGTCACACACTCGAAATGCG	5.28
CCTTACGGGTCACTGACCGGTTATAGCATTTGGA	3.34
ATCTCTAGGTAAAGATATTTCAGTGAATGCAAAT	0.441
ATACCAAGGTGATCGTGAGGTCGCTGATACTAAC	2.39
ATATTTAGGTTATCGGGTCATTCAGTTTGCGCAT	5.35
GCGACTGGGGCAAAGCAGTTTACCATAAGGTTGG	0.278
CGTCCAAGGTCAAAGGCCAGTGAAGAGATGACGG	4.14
TCTCGTAGATCAAAGGTTAAGAAAGCCGAAGCCT	1.24
CGTCCAAGGTCAATGCTACGTCAGTGAAAGCATT	3.53
GCTGCTAGGTCAGCTTGGTCAGCTAACGGGTACG	0.54
TCTTGTAGATCAGCAGTTTAAGAAAGCTGGCCAA	-0.0839
GTACCAAGGTAAATAGGTCGTTGATGAGTAGGCG	0.336

Sequence	PBM binding z-score
CGTGAAAGTTCAAGGTAACGTAACAGAAAGCAGC	3.81
TCTATTAGTTGATTAGGGAAACCGAAACAGCGGA	0.846
CACACTAGGTCACCGGAAGGTCAAAGTCCGCATG	5.97
CTCGAAAGGTCGCTTGAGGTGAGTATACGGATAA	3.4
TCATATAGGTAAAGGTCAAAGTCGAACGATATGA	4.77
TCTTGGAGATCAAAGGTTAAGAAAGCCGAAGCCT	1.57
GGAACGATGGCAAAGTTGATAGCATCTGTCGACG	-0.351
ATCGAAAGGTCGAAGGTGAGGATACCCACCCGAA	2.71
CGTCCAAGGTCATAGGCGGTCAGTGAAGACAGAT	4.7
CAGCCTAGGTCAGGGCCAGTATCGGAGGAACGTT	-0.0138
TAAATGAGGTTATAAGATCAGGGAACGTTGCAAA	1.1
AATACAGGGTCACCAGGCCAGAGTAGGTACGAAT	4.82
TAGCCTAGGTCTTGCGGGCCAGTATAGTGTCGGC	-0.977
CATACTAGGTCACGAAAGGTCAAAGTCGAATGAC	6.92
TCAGACAGGTGAAAGTAACTCAGGTACGCAGTCG	0.591
CCTACTGGGGCAGAAAGGTTACCATACCATCCGG	0.923
ATATGTAGCTTACATCCGGGTCATTCAGGCTATG	2.82
CCTACTGGGCCTTCAGGTCATTGATATCAACGTT	1.45
TGACCAAGGTGAAGGTCGTTGATCCCTCTGTAGA	1.43
TTACCAAGGCGAAGGTCGTTGATCCCTCTGTAGA	0.836
